# Experiments:
# Experiment in all cases: DAPPL (digital affinity profiling via proximity ligation, sequencing); 10 mM Tris-HCl pH 7.5, 50 mM NaCl, 1 mM DTT, 4% glycerol, room temperature, 30 min; GST-TFs on glutathione beads, 16-mer random dsDNA library, 0.1% formaldehyde crosslink after washing; high values mean tight binding
# FEV = biological target: T1, FEV (Homo sapiens, UniProt Q99581 1-238); conditions: protein: recombinant; tags: N-terminal GST; dsDNA, one strand shown
# T1 sequence: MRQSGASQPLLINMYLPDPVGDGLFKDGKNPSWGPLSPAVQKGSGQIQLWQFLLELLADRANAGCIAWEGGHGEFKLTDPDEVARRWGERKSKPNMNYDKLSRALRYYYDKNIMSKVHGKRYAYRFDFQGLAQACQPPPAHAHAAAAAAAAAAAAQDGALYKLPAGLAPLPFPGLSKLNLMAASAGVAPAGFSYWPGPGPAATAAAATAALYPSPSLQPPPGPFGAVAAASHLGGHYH
# Method in brief: (§1)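 Binding signal is defined as a hexamer's read frequency for one factor over its frequency for the tag-only sample. To obtain reads, GST-fused human transcription factors were expressed in yeast, captured on glutathione beads, barcoded with DNA and pooled with that sample. Pools met 200 nmole of a 16-mer random double-stranded DNA library in Tris/NaCl/DTT/glycerol buffer for 30 min at room temperature before washing, 0.1% formaldehyde crosslinking, proximity ligation (BsaI/T4 ligase, 1 h, 37 °C), PCR and Illumina NextSeq500 sequencing.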
# ETV5 = ETV5 (Homo sapiens, UniProt P41161 1-510); conditions: protein: recombinant; tags: N-terminal GST; dsDNA, one strand shown
# Method in brief: as §1
# HSF1 = HSF1 (Homo sapiens, UniProt Q00613 1-529); conditions: protein: recombinant; tags: N-terminal GST; chain copies: 3; dsDNA, one strand shown
# Method in brief: as §1
# SPIC = biological target: T2, SPIC (Homo sapiens, UniProt Q8N5J4 1-248); conditions: protein: recombinant; tags: N-terminal GST; dsDNA, one strand shown
# T2 sequence: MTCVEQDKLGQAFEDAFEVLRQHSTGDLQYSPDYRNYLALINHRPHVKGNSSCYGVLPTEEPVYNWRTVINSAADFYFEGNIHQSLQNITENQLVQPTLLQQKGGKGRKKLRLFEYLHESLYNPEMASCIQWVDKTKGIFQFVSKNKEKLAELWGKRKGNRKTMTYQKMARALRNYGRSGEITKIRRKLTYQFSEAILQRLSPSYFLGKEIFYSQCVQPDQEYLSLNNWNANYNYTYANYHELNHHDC
# Method in brief: as §1
# ELF4 = ELF4 (Homo sapiens, UniProt Q99607 1-663); conditions: protein: recombinant; tags: N-terminal GST; dsDNA, one strand shown
# Method in brief: as §1
# ELK4 = biological target: T3, ELK4 (Homo sapiens, UniProt P28324-2 1-405); conditions: protein: recombinant; tags: N-terminal GST; dsDNA, one strand shown
# T3 sequence: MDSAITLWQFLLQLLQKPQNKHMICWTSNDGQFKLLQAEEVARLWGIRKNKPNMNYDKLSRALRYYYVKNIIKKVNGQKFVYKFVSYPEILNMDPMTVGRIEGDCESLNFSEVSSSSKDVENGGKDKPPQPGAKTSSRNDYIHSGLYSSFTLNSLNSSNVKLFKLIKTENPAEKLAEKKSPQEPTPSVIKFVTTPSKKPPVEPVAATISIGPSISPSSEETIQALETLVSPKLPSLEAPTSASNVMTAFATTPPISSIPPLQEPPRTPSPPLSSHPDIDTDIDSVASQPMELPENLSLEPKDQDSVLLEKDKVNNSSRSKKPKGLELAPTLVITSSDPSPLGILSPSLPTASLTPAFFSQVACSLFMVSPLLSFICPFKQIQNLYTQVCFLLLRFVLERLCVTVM
# Method in brief: as §1
# ETV2 = biological target: T4, ETV2 (Homo sapiens, UniProt O00321 1-342); conditions: protein: recombinant; tags: N-terminal GST; dsDNA, one strand shown
# T4 sequence: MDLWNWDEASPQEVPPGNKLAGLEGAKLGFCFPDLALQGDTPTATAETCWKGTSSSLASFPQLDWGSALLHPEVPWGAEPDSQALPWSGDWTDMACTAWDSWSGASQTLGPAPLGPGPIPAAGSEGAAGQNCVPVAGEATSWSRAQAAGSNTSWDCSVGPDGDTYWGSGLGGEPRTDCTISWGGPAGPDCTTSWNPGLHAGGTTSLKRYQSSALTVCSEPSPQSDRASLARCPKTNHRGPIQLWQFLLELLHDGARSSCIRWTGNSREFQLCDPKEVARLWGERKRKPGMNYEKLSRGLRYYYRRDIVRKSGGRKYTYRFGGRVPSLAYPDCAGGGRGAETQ
# Method in brief: as §1
# ELF3 = biological target: T5, ELF3 (Homo sapiens, UniProt P78545 1-371); conditions: protein: recombinant; tags: N-terminal GST; dsDNA, one strand shown
# T5 sequence: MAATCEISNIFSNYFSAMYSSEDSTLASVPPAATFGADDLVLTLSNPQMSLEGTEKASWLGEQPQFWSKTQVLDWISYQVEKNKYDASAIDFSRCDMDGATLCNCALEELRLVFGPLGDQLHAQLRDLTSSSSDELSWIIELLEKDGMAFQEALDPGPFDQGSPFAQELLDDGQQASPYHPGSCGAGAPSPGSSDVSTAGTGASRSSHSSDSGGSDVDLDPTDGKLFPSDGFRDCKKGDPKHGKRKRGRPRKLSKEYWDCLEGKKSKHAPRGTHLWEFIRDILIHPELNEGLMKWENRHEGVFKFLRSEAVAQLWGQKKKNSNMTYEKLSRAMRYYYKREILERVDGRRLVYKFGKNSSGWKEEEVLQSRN
# Method in brief: as §1
# CRX = CRX (Homo sapiens, UniProt O43186 1-299); conditions: protein: recombinant; tags: N-terminal GST; dsDNA, one strand shown
# Method in brief: as §1
# ETV1 = ETV1 (Homo sapiens, UniProt P50549 1-477); conditions: protein: recombinant; tags: N-terminal GST; dsDNA, one strand shown
# Method in brief: as §1
# Chain of ETV5 (P41161 whole entry): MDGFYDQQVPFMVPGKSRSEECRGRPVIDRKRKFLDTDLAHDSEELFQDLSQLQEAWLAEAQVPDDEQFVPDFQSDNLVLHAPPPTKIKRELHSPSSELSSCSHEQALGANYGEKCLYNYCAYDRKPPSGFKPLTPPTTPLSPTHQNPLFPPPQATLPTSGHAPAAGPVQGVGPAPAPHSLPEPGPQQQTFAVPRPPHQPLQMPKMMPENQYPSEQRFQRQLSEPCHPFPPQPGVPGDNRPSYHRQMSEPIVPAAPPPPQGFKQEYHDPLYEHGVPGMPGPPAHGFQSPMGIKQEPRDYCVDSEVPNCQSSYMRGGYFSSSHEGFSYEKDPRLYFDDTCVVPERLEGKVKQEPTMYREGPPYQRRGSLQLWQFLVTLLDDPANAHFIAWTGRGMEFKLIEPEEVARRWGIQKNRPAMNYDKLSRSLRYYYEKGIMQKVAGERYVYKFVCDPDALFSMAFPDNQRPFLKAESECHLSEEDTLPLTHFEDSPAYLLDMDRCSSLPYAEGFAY
# Chain of ETV1 (P50549 whole entry): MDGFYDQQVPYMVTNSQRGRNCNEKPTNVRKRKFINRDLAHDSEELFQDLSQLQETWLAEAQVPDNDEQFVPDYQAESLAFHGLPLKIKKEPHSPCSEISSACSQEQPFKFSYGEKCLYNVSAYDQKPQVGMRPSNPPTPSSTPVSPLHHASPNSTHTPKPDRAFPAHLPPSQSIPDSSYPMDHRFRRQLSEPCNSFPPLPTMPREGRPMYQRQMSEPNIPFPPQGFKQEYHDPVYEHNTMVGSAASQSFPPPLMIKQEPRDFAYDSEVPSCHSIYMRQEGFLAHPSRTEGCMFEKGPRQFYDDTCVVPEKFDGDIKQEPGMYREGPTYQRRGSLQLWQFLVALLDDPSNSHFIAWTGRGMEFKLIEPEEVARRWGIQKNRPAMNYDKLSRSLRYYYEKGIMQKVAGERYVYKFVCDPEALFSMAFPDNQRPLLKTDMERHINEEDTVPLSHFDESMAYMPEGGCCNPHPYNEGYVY
# Chain of HSF1 (Q00613 whole entry): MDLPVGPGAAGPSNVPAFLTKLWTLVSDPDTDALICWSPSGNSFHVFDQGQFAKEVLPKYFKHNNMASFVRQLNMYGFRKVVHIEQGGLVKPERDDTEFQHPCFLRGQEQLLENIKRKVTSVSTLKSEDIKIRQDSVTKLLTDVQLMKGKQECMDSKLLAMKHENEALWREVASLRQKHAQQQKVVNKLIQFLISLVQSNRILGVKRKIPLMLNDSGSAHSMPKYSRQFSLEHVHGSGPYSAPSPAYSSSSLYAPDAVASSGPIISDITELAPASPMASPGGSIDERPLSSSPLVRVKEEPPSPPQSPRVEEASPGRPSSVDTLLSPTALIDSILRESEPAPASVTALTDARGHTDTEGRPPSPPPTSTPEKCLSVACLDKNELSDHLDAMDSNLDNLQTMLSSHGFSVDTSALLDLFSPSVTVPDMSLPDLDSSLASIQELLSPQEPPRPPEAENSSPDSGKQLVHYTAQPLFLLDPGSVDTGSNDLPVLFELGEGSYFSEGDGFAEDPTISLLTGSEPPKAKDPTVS
# Chain of CRX (O43186 whole entry): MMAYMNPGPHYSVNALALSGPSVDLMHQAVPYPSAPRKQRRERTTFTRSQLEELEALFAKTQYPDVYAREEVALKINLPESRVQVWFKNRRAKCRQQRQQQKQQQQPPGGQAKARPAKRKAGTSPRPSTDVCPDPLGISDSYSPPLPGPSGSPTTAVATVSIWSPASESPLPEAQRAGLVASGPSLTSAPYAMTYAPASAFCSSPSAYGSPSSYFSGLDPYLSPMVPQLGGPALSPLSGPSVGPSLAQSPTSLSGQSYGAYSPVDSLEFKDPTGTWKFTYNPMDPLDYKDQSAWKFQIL
# Chain of ELF4 (Q99607 whole entry): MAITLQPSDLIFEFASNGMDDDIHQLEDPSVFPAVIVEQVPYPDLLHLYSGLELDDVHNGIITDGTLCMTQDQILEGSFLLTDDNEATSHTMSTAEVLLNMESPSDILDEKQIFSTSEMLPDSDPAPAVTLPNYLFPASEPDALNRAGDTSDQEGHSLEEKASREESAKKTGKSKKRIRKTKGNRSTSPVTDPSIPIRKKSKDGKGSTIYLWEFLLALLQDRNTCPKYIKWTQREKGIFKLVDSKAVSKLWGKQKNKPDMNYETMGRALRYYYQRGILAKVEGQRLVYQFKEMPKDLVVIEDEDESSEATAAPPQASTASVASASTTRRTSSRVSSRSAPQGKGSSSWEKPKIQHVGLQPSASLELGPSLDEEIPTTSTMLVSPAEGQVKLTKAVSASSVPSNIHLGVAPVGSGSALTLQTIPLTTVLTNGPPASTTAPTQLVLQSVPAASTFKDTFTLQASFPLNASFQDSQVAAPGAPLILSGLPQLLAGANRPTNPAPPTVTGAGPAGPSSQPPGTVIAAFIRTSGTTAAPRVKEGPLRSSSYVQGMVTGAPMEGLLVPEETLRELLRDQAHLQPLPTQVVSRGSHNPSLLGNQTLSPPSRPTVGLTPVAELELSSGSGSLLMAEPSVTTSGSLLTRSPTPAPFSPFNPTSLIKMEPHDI
sequence,measurement,setting,value
GATGGC,binding signal,FEV,"1.33 fold enrichment (6-mer frequency, TF over GST control)"
same,binding signal,ETV5,"1.26 fold enrichment (6-mer frequency, TF over GST control)"
same,binding signal,HSF1,"1.1 fold enrichment (6-mer frequency, TF over GST control)"
same,binding signal,SPIC,"1.45 fold enrichment (6-mer frequency, TF over GST control)"
same,binding signal,ELF4,"1.4 fold enrichment (6-mer frequency, TF over GST control)"
same,binding signal,ELK4,"1.3 fold enrichment (6-mer frequency, TF over GST control)"
same,binding signal,ETV2,"1.21 fold enrichment (6-mer frequency, TF over GST control)"
same,binding signal,ELF3,"1.47 fold enrichment (6-mer frequency, TF over GST control)"
same,binding signal,CRX,"1.11 fold enrichment (6-mer frequency, TF over GST control)"
same,binding signal,ETV1,"1.31 fold enrichment (6-mer frequency, TF over GST control)"
